Source: PubChem BioAssay
Records with an inconclusive call do not appear. The source made the active and inactive calls. Cut-off read from the data, not from the text of the source, unless noted: active = inhibition above about 80%; inactive = the rest.

What was measured:
[1] = growth inhibition of DIPG glioma cells, dose response, cell-based, JHH-DIPG-1, MIPE4.0, CellTiter-Glo, qHTS (AID 1347062; cut-off not given, nearly all actives have AC50 up to about 27 µM;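 for AC50: cells exposed to compound for two days before readout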); conditions: JHH-DIPG-1 viability, CellTiter-Glo ATP luminescence
[2] = growth inhibition of DIPG glioma cells, dose response, cell-based, SU-DIPG-XIII, MIPE5.0, CellTiter-Glo, qHTS (AID 1347064; cut-off not given, nearly all actives have AC50 up to about 23 µM;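 for AC50: cells exposed to compound for 48 hours before the viability read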); conditions: SU-DIPG-XIII viability, CellTiter-Glo ATP luminescence
[3] = viability loss in pontine glioma line – cell-based, SU-DIPG-XXV, MIPE5.0, CellTiter-Glo, qHTS, dose response (AID 1347065; cut-off not given, nearly all actives have AC50 up to about 26 µM;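 note: cells exposed to compound for 48 hours before ATP readout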); conditions: CellTiter-Glo ATP luminescence
[4] = SU-DIPG-VI glioma cell viability, MIPE4.0 library, CellTiter-Glo luminescence, qHTS (AID 1347066; cut-off not given, nearly all actives have AC50 up to about 30 µM;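 note: cells exposed to compound for 48 hours before readout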); conditions: CellTiter-Glo ATP luminescence
[5] = JHH-DIPG-1 glioma cell viability, MIPE5.0 library, CellTiter-Glo luminescence, qHTS (AID 1347067; cut-off not given, nearly all actives have AC50 up to about 26 µM;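 note: cells exposed to compound for 48 hours before readout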); conditions: JHH-DIPG-1 glioma viability, CellTiter-Glo ATP luminescence
[6] = SU-DIPG-XXV glioma cell viability, MIPE5.0 library, qHTS (AID 1347068; cut-off not given, nearly all actives have IC50 up to about 30 µM)
[7] = LFS_MB_P medulloblastoma growth inhibition, cell-based, chromothripsis tumors, cisplatin or BGB combos (AID 1671449); conditions: LFS_MB_P medulloblastoma cells;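 note: cells exposed for 96 hours; 0% = vehicle DMSO and 100% = killing by high DMSO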
[8] = HDN33 neuroblastoma growth inhibition, cell-based, chromothripsis tumors, cisplatin or BGB combos (AID 1671450); conditions: HDN33 neuroblastoma cells, stronger effect = higher value;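 note: cells exposed to compound for four days; 0% = vehicle DMSO and 100% = cell killing by high DMSO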
[9] = ICB984 medulloblastoma cell growth inhibition, synergistic combos for chromothripsis tumors, cisplatin or BGB combos (AID 1671451; call rule not given here;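 note: cells exposed for 96 hours before readout; 0% = vehicle DMSO and 100% = killing by high DMSO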); conditions: ICB984 medulloblastoma cells, drug combinations, stronger effect = higher value
[10] = LFS_MB_1R medulloblastoma cell growth inhibition, synergistic combos for chromothripsis tumors, cisplatin or BGB combos (AID 1671452); conditions: LFS_MB_1R medulloblastoma cells, stronger effect = higher value;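 note: cells exposed for 96 hours before readout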
[11] = HTB85 osteosarcoma cell growth inhibition, synergistic combos for chromothripsis tumors, BGB or cisplatin IC20 combos (AID 1671453); conditions: HTB85 osteosarcoma cells, drug combinations, stronger effect = higher value;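 note: cells exposed for 96 hours before readout; 0% = vehicle DMSO and 100% = high DMSO killing control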
[12] = CRL2098 osteosarcoma cell growth inhibition, synergistic combos for chromothripsis tumors, BGB or cisplatin IC20 combos (AID 1671454); conditions: CRL2098 osteosarcoma cells, drug combinations, stronger effect = higher value;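 note: cells exposed for 96 h before readout; 0% = vehicle DMSO and 100% = killing by high DMSO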
[13] = HD-MB03 medulloblastoma cell growth inhibition, synergistic combos for chromothripsis tumors, BGB or cisplatin IC20 combos (AID 1671455; in the data active = inhibition above about 83%;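 note: 0% = vehicle DMSO and 100% = high DMSO as cytotoxic control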); conditions: HD-MB03 medulloblastoma cells, stronger effect = higher value
[14] = UWB1.289 ovarian carcinoma cell growth inhibition, synergistic combos for chromothripsis tumors, BGB or cisplatin combos (AID 1671456); conditions: UWB1.289 ovarian carcinoma cells, stronger effect = higher value;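 note: cells exposed to compound for four days; 0% = vehicle DMSO and 100% = killing by high DMSO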
[15] = LFS_MB_2R medulloblastoma cell growth inhibition, synergistic combos for chromothripsis tumors, cisplatin combos (AID 1671457); conditions: LFS_MB_2R medulloblastoma cells, stronger effect = higher value;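 note: cells exposed to compound for four days before readout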
[16] = MDA-MB-436 breast carcinoma cell growth inhibition, synergistic combos for chromothripsis tumors, BGB or cisplatin combos (AID 1671458; call rule not given here;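 note: cells exposed for 96 hours; 0% = vehicle DMSO and 100% = killing by high DMSO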); conditions: MDA-MB-436 breast carcinoma growth inhibition, drug combinations, stronger effect = higher value
[17] = UWB1.289_BRCA1 ovarian cancer growth, cell-based, BGB or cisplatin combinations (AID 1671459); conditions: UWB1.289 BRCA1 ovarian carcinoma, drug combinations, stronger effect = higher value
[18] = human astrocyte viability loss, single and combined drugs, cytotoxicity control for chromothriptic childhood tumor combination screen, cell-based, BGB or cisplatin IC20 combos (AID 1671460); conditions: Human astrocytes, drug combinations, stronger effect = higher value;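 note: cells exposed to compounds for 96 hours before viability readout; 0% = vehicle and 100% = killing control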
[19] = growth inhibition of BT084 medulloblastoma cells, cell-based, ICGC_MB145, cisplatin and BGB IC40 combos (AID 1671461); conditions: drug combinations, stronger effect = higher value;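 note: cells exposed to drugs for 96 hours; 0% = vehicle DMSO and 100% = high DMSO full killing control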
[20] = growth inhibition of RCMB18 medulloblastoma cells, cell-based, cisplatin and BGB IC40 combos (AID 1671462); conditions: stronger effect = higher value;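 note: cells exposed to compound for four days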
[21] = growth inhibition of CRL1545 osteosarcoma cells, cell-based, cisplatin and BGB IC20 combos (AID 1671464); conditions: stronger effect = higher value;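 note: cells exposed to compound for 96 hours before readout; 0% = vehicle DMSO and 100% = high DMSO killing control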
[22] = measured here: combination with BGB IC40, at 0.05 µM
[23] = measured here: with BGB IC20 combination, at 0.5 µM
[24] = measured here: with cisplatin IC20 combination, at 0.5 µM
[25] = measured here: combination with cisplatin, at 0.5 µM
[26] = measured here: combination with cisplatin, at 5 µM

COc1ccc2c(Oc3ccc(NC(=O)c4c(C)n(CC(C)(C)O)n(-c5ccccc5)c4=O)cc3F)ccnc2c1
outcome [1]: inactive
outcome [2]: inactive
AC50 [3]: 20.9 µM (active)
outcome [4]: inactive
AC50 [5]: 20.9 µM (active)
outcome [6]: inactive

COc1ccc(C(=O)CC2(O)C(=O)Nc3c(Cl)ccc(Cl)c32)cc1 (centres undefined)
AC50 [1]: 6.62 µM (active)
AC50 [2]: 11.8 µM (active)
AC50 [3]: 4.17 µM (active)
outcome [4]: inactive
AC50 [5]: 2.63 µM (active)
inhibition ([7]; at 0.5 µM, stronger effect = higher value): -20.8% (inactive)
inhibition ([7]; measured here: combination with BGB IC20, at 0.005 µM): -14.2%
inhibition ([7]; measured here: combination with BGB IC40, at 0.005 µM): -20.5%
inhibition [7, 22]: -14.8%
inhibition ([7]; measured here: combination with cisplatin, at 0.5 µM, stronger effect = higher value): -51.4%
inhibition ([7]; measured here: combination with cisplatin, at 5 µM, stronger effect = higher value): 10.7%
inhibition ([8]; BGB combo, at 5 µM): 63.6%
inhibition ([8]; at 0.5 µM): 28.4% (inactive)
inhibition ([8]; cisplatin combo, at 5 µM): 59.7%
inhibition [8, 23]: 21.3%
inhibition [8, 24]: 16%
inhibition ([8]; single agent, at 5 µM): 93.1%
inhibition ([9]; BGB IC20 combo, at 0.005 µM): -4.85%
inhibition ([9]; BGB IC40 combo, at 0.005 µM): -25.9%
inhibition ([9]; BGB IC40 combo, at 0.05 µM): 11.3%
inhibition ([9]; at 0.5 µM): -24.6% (inactive)
inhibition ([9]; cisplatin combo, at 0.05 µM): 8.85%
inhibition ([9]; cisplatin combo, at 0.5 µM): -32.2%
inhibition ([9]; cisplatin combo, at 5 µM): -25.3%
inhibition ([9]; measured here: 5 uM single agent, at 5 µM): -28.8%
inhibition ([10]; at 0.5 µM): 2.98% (inactive)
inhibition [10, 22]: -32.3%
inhibition [10, 25]: 23.2%
inhibition [10, 26]: 27.4%
inhibition ([11]; at 0.5 µM): 33.2% (inactive)
inhibition ([11]; measured here: with BGB IC20, at 0.5 µM): 33.1%
inhibition ([11]; measured here: with BGB IC20, at 5 µM): 64.4%
inhibition ([11]; measured here: with cisplatin IC20, at 0.5 µM): 11.7%
inhibition ([11]; measured here: with cisplatin IC20, at 5 µM): 63.8%
inhibition ([11]; single agent, at 5 µM): 88.4%
inhibition ([12]; at 0.5 µM): -4.98% (inactive)
inhibition ([12]; measured here: combination with BGB at IC20, at 0.5 µM): 4.02%
inhibition ([12]; measured here: combination with cisplatin at IC20, at 0.5 µM): -4.5%
inhibition ([13]; at 0.5 µM): 57.3% (inactive)
inhibition ([13]; measured here: combo with BGB at IC20, at 0.5 µM): 58.6%
inhibition ([13]; measured here: combo with cisplatin at IC20, at 0.5 µM): 55.7%
inhibition ([14]; at 0.5 µM): 11.3% (inactive)
inhibition ([14]; measured here: inhibition with BGB combination, at 0.05 µM): -8.43%
inhibition ([14]; measured here: inhibition with cisplatin combination, at 0.05 µM): -6.45%
inhibition ([15]; at 0.5 µM): -4.47% (inactive)
inhibition [15, 25]: -11.7%
inhibition [15, 26]: -26.3%
inhibition ([16]; at 0.5 µM): 2.68% (inactive)
inhibition ([16]; measured here: BGB combination, at 0.5 µM): -5.4%
inhibition ([16]; measured here: BGB combination, at 5 µM): 40.2%
inhibition ([16]; measured here: cisplatin combination, at 0.5 µM): -2.19%
inhibition ([16]; measured here: cisplatin combination, at 5 µM): 64.3%
inhibition ([17]; BGB combination, concentration series, at 5 µM): 47.8%
inhibition ([17]; at 0.5 µM): 14.6% (inactive)
inhibition ([17]; cisplatin combination, concentration series, at 5 µM): 51.1%
inhibition ([18]; at 0.5 µM): 9.33% (inactive)
inhibition ([18]; measured here: combo with BGB IC20, at 0.5 µM): 10.9%
inhibition ([18]; measured here: combo with cisplatin IC20, at 0.5 µM): 2.7%
inhibition ([19]; at 0.5 µM): -18.2% (inactive)
inhibition ([19]; cisplatin combination, at 0.5 µM): 1.77%
inhibition ([19]; cisplatin combination, at 5 µM): 10.6%
inhibition ([19]; measured here: BGB IC40 combination 0.05 uM, at 0.05 µM): 2.03%
inhibition ([19]; single agent, at 5 µM): 40.8%
inhibition ([20]; at 0.5 µM): -4.73% (inactive)
inhibition ([20]; cisplatin combo, at 5 µM): 26.4%
inhibition ([20]; measured here: BGB IC40 combination, at 0.05 µM): -41.1%
inhibition [20, 25]: 6.7%
inhibition ([20]; single agent, at 5 µM): 24.9%
inhibition ([21]; at 0.5 µM): 0.14% (inactive)
inhibition [21, 23]: 16.2%
inhibition [21, 24]: -10.3%
inhibition ([21]; single agent, at 0.05 µM): -6.9%
inhibition ([21]; single agent, at 5 µM): 77.7%
